Where “and” joins values, the source holds several entries; their conditions need not be identical. Equal entries are not always repeated. Among all 5,500 compounds or so, about 2,000 (36%) were called active. Another 18% or so got no clear call; they are omitted. Cut-off read from the data, not from the text of the source: active = normalized growth mostly below about 0.91 (no sharp cut-off); inconclusive = no clear call, values can overlap the other calls; inactive = mostly above about 0.92. The list shows a part of the results.
Test: chemical genetic growth profiling, strain panel (AID 1159580);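 note: tested at 20 µM; growth read once vehicle control cultures reached saturation at 30 °C; 1 = growth at the plate median or of vehicle wells; lower values mean less growth of the strain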
Settings: S. cerevisiae deletion strains, growth OD

Measured: normalized growth

NC[C@H]1O[C@H](O[C@H]2[C@H](O)[C@@H](O[C@H]3O[C@H](CO)[C@@H](O)[C@H](N)[C@H]3O)[C@H](N)C[C@@H]2N)[C@H](N)C[C@@H]1O
inactive: locus YAL013W, strain DEP1, stronger effect = lower value 1 | locus YAL021C, strain ccr4, stronger effect = lower value 0.979 | locus YAL026C, strain drs2, stronger effect = lower value 1.01 | locus YAL030W, strain snc1, stronger effect = lower value 1.01 | locus YBL061C, strain skt5, stronger effect = lower value 1.01 | locus YBR009C, strain hhf1, stronger effect = lower value 1.05 | locus YBR021W, strain FUR4, stronger effect = lower value 1.02 | locus YBR023C, strain chs3, stronger effect = lower value 1.01 | locus YBR171W, strain sec66, stronger effect = lower value 1.01 | locus YBR229C, strain ROT2, stronger effect = lower value 1.01 | locus YBR231C, strain swc5, stronger effect = lower value 0.987 | locus YBR279W, strain paf1, stronger effect = lower value 1.02 | locus YCL011C, strain gbp2, stronger effect = lower value 1.02 | locus YCL016C, strain dcc1, stronger effect = lower value 1.02 | locus YCL029C, strain bik1, stronger effect = lower value 1.02 | locus YCL061C, strain MRC1, stronger effect = lower value 0.994 | locus YCL069W, strain vba3, stronger effect = lower value 1.01 | locus YCR088W, strain abp1, stronger effect = lower value 1.01 | locus YDL005C, strain med2, stronger effect = lower value 1 | locus YDL035C, strain GPR1, stronger effect = lower value 1 | locus YDL040C, strain nat1, stronger effect = lower value 1.02 | locus YDL074C, strain BRE1, stronger effect = lower value 0.971 | locus YDL101C, strain DUN1, stronger effect = lower value 0.997 | locus YDL134C, strain PPH21, stronger effect = lower value 1.01 | locus YDL185W, strain tfp1, stronger effect = lower value 1 | locus YDL192W, strain arf1, stronger effect = lower value 1.01 | locus YDR001C, strain nth1, stronger effect = lower value 1.01 | locus YDR069C, strain doa4, stronger effect = lower value 0.985 | locus YDR101C, strain arx1, stronger effect = lower value 1.02 | locus YDR137W, strain rgp1, stronger effect = lower value 0.99 | locus YDR159W, strain sac3, stronger effect = lower value 0.987 | locus YDR162C, strain NBP2, stronger effect = lower value 1.01 | locus YDR195W, strain ref2 1.01 | locus YDR297W, strain sur2, stronger effect = lower value 1.01 | locus YDR318W, strain mcm21, stronger effect = lower value 1.02 | locus YDR334W, strain swr1, stronger effect = lower value 1.02 | locus YDR335W, strain msn5, stronger effect = lower value 1.01 | locus YDR388W, stronger effect = lower value 1.02 | locus YDR392W, strain spt3, stronger effect = lower value 0.907 | locus YDR502C, strain sam2, stronger effect = lower value 1 | locus YEL003W, strain gim4, stronger effect = lower value 1.03 | locus YEL037C, strain rad23, stronger effect = lower value 1.02 | locus YEL061C, strain CIN8 (second series), stronger effect = lower value 1.02 | locus YEL061C, strain CIN8, stronger effect = lower value 0.988 | locus YER015W, strain faa2, stronger effect = lower value 1.02 | locus YER016W, strain bim1, stronger effect = lower value 1.01 | locus YER110C, stronger effect = lower value 1.01 | locus YER111C, strain swi4, stronger effect = lower value 1.01 | locus YER155C, strain BEM2 (second series), stronger effect = lower value 0.911 | locus YER155C, strain BEM2, stronger effect = lower value 1.02 | locus YER167W, strain BCK2, stronger effect = lower value 1.01 | locus YFR010W, strain ubp6, stronger effect = lower value 1.02 | locus YGL078C, strain dbp3, stronger effect = lower value 1 | locus YGL086W, strain mad1, stronger effect = lower value 0.991 | locus YGL167C, strain pmr1, stronger effect = lower value 1.01 | locus YGL173C, strain kem1, stronger effect = lower value 1.01 | locus YGL227W, strain vid30, stronger effect = lower value 1.01 | locus YGL240W, strain doc1, stronger effect = lower value 0.978 | locus YGL248W, strain PDE1, stronger effect = lower value 0.999 | locus YGL253W, strain hxk2, stronger effect = lower value 1.01 | locus YGR135W, strain pre9, stronger effect = lower value 1.01 | locus YGR252W, strain gcn5, stronger effect = lower value 0.944 | locus YHR013C, strain ard1, stronger effect = lower value 0.952 | locus YHR027C, strain rpn1, stronger effect = lower value 1.02 | locus YHR030C, strain SLT2, stronger effect = lower value 1.01 and 0.98 | locus YHR079C, strain IRE1 (second series), stronger effect = lower value 1.02 | locus YHR079C, strain IRE1, stronger effect = lower value 0.985 | locus YHR094C, strain hxt1, stronger effect = lower value 1.02 | locus YHR129C, strain ARP1, stronger effect = lower value 1.01 | locus YHR142W, strain chs7, stronger effect = lower value 1.03 | locus YHR200W, strain rpn10, stronger effect = lower value 1.01 | locus YIL066C, strain RNR3, stronger effect = lower value 1 | locus YIL073C, strain SPO22, stronger effect = lower value 1.05 | locus YIL125W, strain kgd1, stronger effect = lower value 1 | locus YIR030C, strain dcg1, stronger effect = lower value 1.02 | locus YJL092W, strain hpr5, stronger effect = lower value 1.02 | locus YJL095W, strain BCK1 (second series), stronger effect = lower value 1.04 | locus YJL095W, strain BCK1, stronger effect = lower value 0.985 and 0.999 | locus YJL115W, strain asf1, stronger effect = lower value 1.01 | locus YJL129C, strain trk1, stronger effect = lower value 1 | locus YJL134W, strain LCB3, stronger effect = lower value 1.01 | locus YJL154C, strain vps35, stronger effect = lower value 1.02 | locus YJL164C, strain tpk1, stronger effect = lower value 1.03 | locus YJL166W, strain qcr8, stronger effect = lower value 0.979 | locus YJL168C, strain set2, stronger effect = lower value 1.01 | locus YJL187C, strain SWE1 (second series), stronger effect = lower value 1 | locus YJL187C, strain SWE1, stronger effect = lower value 1.03 | locus YJR043C, strain POL32, stronger effect = lower value 0.98 | locus YJR066W, strain TOR1, stronger effect = lower value 0.951
